Data reported in article PMC11006913.

Columns and labels:
Assay in all cases: PBM; 200 nM protein, PBS
Conditions in all cases: dsDNA, one strand shown
HESX1 [1] = molecular target: HESX1 (Homo sapiens, UniProt Q9UBX0 95-180, R165K)
HESX1 [2] = molecular target: HESX1 (Homo sapiens, UniProt Q9UBX0 95-180)
HESX1 [3] = molecular target: HESX1 (Homo sapiens, UniProt Q9UBX0 95-180, R109Q)
HESX1 [4] = molecular target: HESX1 (Homo sapiens, UniProt Q9UBX0 95-180, P111T)
HESX1 [5] = molecular target: HESX1 (Homo sapiens, UniProt Q9UBX0 95-180, F115L)
HESX1 (Homo sapiens, UniProt Q9UBX0 95-180, F115L), sequence (Q9UBX0 95-180 F115L): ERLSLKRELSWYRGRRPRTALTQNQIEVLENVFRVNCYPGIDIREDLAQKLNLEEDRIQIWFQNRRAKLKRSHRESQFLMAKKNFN

SHOX [6] = molecular target: SHOX (Homo sapiens, UniProt O15266 103-189)
SHOX (Homo sapiens, UniProt O15266 103-189), sequence (O15266 103-189): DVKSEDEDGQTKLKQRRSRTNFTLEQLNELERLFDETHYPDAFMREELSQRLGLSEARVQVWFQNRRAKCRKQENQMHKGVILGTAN

ALX4 = ALX4 (Homo sapiens, UniProt Q9H161 200-286, Q225E)
ALX4, sequence (Q9H161 200-286 Q225E): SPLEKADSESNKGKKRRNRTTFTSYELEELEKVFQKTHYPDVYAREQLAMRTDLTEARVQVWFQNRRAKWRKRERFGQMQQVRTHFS

MSX2 = MSX2 (Homo sapiens, UniProt P35548 130-214, R199I)
MSX2, sequence (P35548 130-214 R199I): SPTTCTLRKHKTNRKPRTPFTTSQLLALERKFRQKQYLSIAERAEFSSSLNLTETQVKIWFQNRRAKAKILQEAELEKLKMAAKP

ALX1 [7] = molecular target: ALX1 (Homo sapiens, UniProt Q15699 118-204, L144V)
ALX1 (Homo sapiens, UniProt Q15699 118-204, L144V), sequence (Q15699 118-204 L144V): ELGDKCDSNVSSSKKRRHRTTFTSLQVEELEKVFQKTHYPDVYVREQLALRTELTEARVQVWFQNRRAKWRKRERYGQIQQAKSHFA

ALX3 [8] = molecular target: ALX3 (Homo sapiens, UniProt O95076 139-225, N203Q)
ALX3 (Homo sapiens, UniProt O95076 139-225, N203Q), sequence (O95076 139-225 N203Q): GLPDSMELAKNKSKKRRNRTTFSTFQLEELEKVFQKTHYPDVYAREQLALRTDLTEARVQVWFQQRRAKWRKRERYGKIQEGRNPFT

SHOX [9] = molecular target: SHOX (Homo sapiens, UniProt O15266 103-189, R173C)
SHOX (Homo sapiens, UniProt O15266 103-189, R173C), sequence (O15266 103-189 R173C): as the sequence (O15266 103-189) above, with R71C counted along it

ALX1 [10] = molecular target: ALX1 (Homo sapiens, UniProt Q15699 118-204, L144R)
ALX1 (Homo sapiens, UniProt Q15699 118-204, L144R), sequence (Q15699 118-204 L144R): as the sequence (Q15699 118-204 L144V) above, with V27R counted along it

ALX3 [11] = molecular target: ALX3 (Homo sapiens, UniProt O95076 139-225)
ALX3 (Homo sapiens, UniProt O95076 139-225), sequence (O95076 139-225): as the sequence (O95076 139-225 N203Q) above, with Q65N counted along it

PROP1 [12] = molecular target: PROP1 (Homo sapiens, UniProt O75360 56-141)
PROP1 (Homo sapiens, UniProt O75360 56-141), sequence (O75360 56-141): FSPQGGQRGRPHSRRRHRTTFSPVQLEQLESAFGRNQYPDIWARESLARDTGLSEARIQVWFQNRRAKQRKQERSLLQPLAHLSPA

PROP1 [13] = molecular target: PROP1 (Homo sapiens, UniProt O75360 56-141, R99H)
PROP1 (Homo sapiens, UniProt O75360 56-141, R99H), sequence (O75360 56-141 R99H): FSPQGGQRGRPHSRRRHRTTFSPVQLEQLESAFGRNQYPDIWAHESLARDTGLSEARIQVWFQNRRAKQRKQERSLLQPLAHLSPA

ALX3 [14] = molecular target: ALX3 (Homo sapiens, UniProt O95076 139-225, L168Q)
ALX3 (Homo sapiens, UniProt O95076 139-225, L168Q), sequence (O95076 139-225 L168Q): as the sequence (O95076 139-225 N203Q) above, with L30Q, Q65N counted along it

ALX3 [15] = molecular target: ALX3 (Homo sapiens, UniProt O95076 139-225, L168V)
ALX3 (Homo sapiens, UniProt O95076 139-225, L168V), sequence (O95076 139-225 L168V): as the sequence (O95076 139-225 N203Q) above, with L30V, Q65N counted along it

PROP1 [16] = molecular target: PROP1 (Homo sapiens, UniProt O75360 56-141, F88S)
PROP1 (Homo sapiens, UniProt O75360 56-141, F88S), sequence (O75360 56-141 F88S): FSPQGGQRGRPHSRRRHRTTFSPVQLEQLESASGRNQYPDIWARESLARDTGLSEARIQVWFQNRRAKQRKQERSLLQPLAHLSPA

ALX1 [17] = molecular target: ALX1 (Homo sapiens, UniProt Q15699 118-204)
ALX1 (Homo sapiens, UniProt Q15699 118-204), sequence (Q15699 118-204): as the sequence (Q15699 118-204 L144V) above, with V27L counted along it

ALX3 [18] = molecular target: ALX3 (Homo sapiens, UniProt O95076 139-225, N203S)
ALX3 (Homo sapiens, UniProt O95076 139-225, N203S), sequence (O95076 139-225 N203S): as the sequence (O95076 139-225 N203Q) above, with Q65S counted along it

HESX1 (Homo sapiens, UniProt Q9UBX0 95-180), sequence (Q9UBX0 95-180): as the sequence (Q9UBX0 95-180 F115L) above, with L21F counted along it
HESX1 (Homo sapiens, UniProt Q9UBX0 95-180, R109Q), sequence (Q9UBX0 95-180 R109Q): as the sequence (Q9UBX0 95-180 F115L) above, with R15Q, L21F counted along it
HESX1 (Homo sapiens, UniProt Q9UBX0 95-180, P111T), sequence (Q9UBX0 95-180 P111T): as the sequence (Q9UBX0 95-180 F115L) above, with P17T, L21F counted along it
HESX1 (Homo sapiens, UniProt Q9UBX0 95-180, R165K), sequence (Q9UBX0 95-180 R165K): as the sequence (Q9UBX0 95-180 F115L) above, with L21F, R71K counted along it

For CCCTACGG, the binding signal (HESX1 [1]) was 6.51 upbm affinity estimate (log intensity, higher = more binding, comparable within an allelic series), the binding signal (HESX1 [2]) was 6.45 upbm affinity estimate (log intensity, higher = more binding, comparable within an allelic series) and the binding signal (HESX1 [3]) was 6.54 upbm affinity estimate (log intensity, higher = more binding, comparable within an allelic series). For the same sequence, the binding signal (HESX1 [4]) was 6.48 upbm affinity estimate (log intensity, higher = more binding, comparable within an allelic series) and the binding signal (HESX1 [5]) was 6.43 upbm affinity estimate (log intensity, higher = more binding, comparable within an allelic series).

With TAATTAGA the binding signal (HESX1 [1]) was 13.5 upbm affinity estimate (log intensity, higher = more binding, comparable within an allelic series), the binding signal (SHOX [6]) was 13.1 upbm affinity estimate (log intensity, higher = more binding, comparable within an allelic series) and the binding signal (ALX4) was 14.2 upbm affinity estimate (log intensity, higher = more binding, comparable within an allelic series). For the same sequence, the binding signal (HESX1 [2]) was 13.5 upbm affinity estimate (log intensity, higher = more binding, comparable within an allelic series), the binding signal (MSX2) was 13.2 upbm affinity estimate (log intensity, higher = more binding, comparable within an allelic series) and the binding signal (ALX1 [7]) was 12.3 upbm affinity estimate (log intensity, higher = more binding, comparable within an allelic series). The binding signal (ALX3 [8]) was 8.56 upbm affinity estimate (log intensity, higher = more binding, comparable within an allelic series), the binding signal (SHOX [9]) was 10.5 upbm affinity estimate (log intensity, higher = more binding, comparable within an allelic series) and the binding signal (ALX1 [10]) was 12 upbm affinity estimate (log intensity, higher = more binding, comparable within an allelic series). The binding signal (ALX3 [11]) was 12.9 upbm affinity estimate (log intensity, higher = more binding, comparable within an allelic series), the binding signal (PROP1 [12]) was 12.2 upbm affinity estimate (log intensity, higher = more binding, comparable within an allelic series) and the binding signal (HESX1 [3]) was 10 upbm affinity estimate (log intensity, higher = more binding, comparable within an allelic series). The binding signal (PROP1 [13]) was 12.2 upbm affinity estimate (log intensity, higher = more binding, comparable within an allelic series), the binding signal (ALX3 [14]) was 11.3 upbm affinity estimate (log intensity, higher = more binding, comparable within an allelic series) and the binding signal (HESX1 [4]) was 12.1 upbm affinity estimate (log intensity, higher = more binding, comparable within an allelic series). For the same sequence, the binding signal (ALX3 [15]) was 10.9 upbm affinity estimate (log intensity, higher = more binding, comparable within an allelic series), the binding signal (PROP1 [16]) was 8.08 upbm affinity estimate (log intensity, higher = more binding, comparable within an allelic series) and the binding signal (HESX1 [5]) was 8.35 upbm affinity estimate (log intensity, higher = more binding, comparable within an allelic series). The binding signal (ALX1 [17]) was 13 upbm affinity estimate (log intensity, higher = more binding, comparable within an allelic series) and the binding signal (ALX3 [18]) was 8.71 upbm affinity estimate (log intensity, higher = more binding, comparable within an allelic series).

In the case of TAATTGCA, the binding signal (HESX1 [1]) is reported as 12 upbm affinity estimate (log intensity, higher = more binding, comparable within an allelic series), the binding signal (SHOX [6]) is reported as 11.4 upbm affinity estimate (log intensity, higher = more binding, comparable within an allelic series) and the binding signal (HESX1 [2]) is reported as 12.1 upbm affinity estimate (log intensity, higher = more binding, comparable within an allelic series). The binding signal (MSX2) was 13 upbm affinity estimate (log intensity, higher = more binding, comparable within an allelic series), the binding signal (SHOX [9]) was 9.1 upbm affinity estimate (log intensity, higher = more binding, comparable within an allelic series) and the binding signal (PROP1 [12]) was 11.1 upbm affinity estimate (log intensity, higher = more binding, comparable within an allelic series). The binding signal (HESX1 [3]) was 8.74 upbm affinity estimate (log intensity, higher = more binding, comparable within an allelic series), the binding signal (PROP1 [13]) was 11.1 upbm affinity estimate (log intensity, higher = more binding, comparable within an allelic series) and the binding signal (ALX3 [14]) was 10.2 upbm affinity estimate (log intensity, higher = more binding, comparable within an allelic series). The binding signal (HESX1 [4]) was 10.6 upbm affinity estimate (log intensity, higher = more binding, comparable within an allelic series), the binding signal (PROP1 [16]) was 7.7 upbm affinity estimate (log intensity, higher = more binding, comparable within an allelic series) and the binding signal (HESX1 [5]) was 7.5 upbm affinity estimate (log intensity, higher = more binding, comparable within an allelic series).
